Several values for one entry are separate records, joined by “and”; a condition that tells them apart may be missing. Equal entries are not always repeated. Records with an inconclusive call do not appear. Entries that show only a call come without a potency. Activity calls are given as the source filed them. Unless noted, calls come from the whole dose curve; as a rule, active = well fitted curve in the direction sought with a large enough effect; inconclusive = small, poorly fitted or top-dose-only effect, or another doubt; inactive = no such curve, though single readings can be large; an effect the other way counts as inactive or inconclusive.
Experiments:
[1] = Cell Viability - BJ (AID 421; calls by dose curve;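 note: potency is the fitted concentration of half-maximal effect; cells exposed to compound for 40 hours at 37 °C before readout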); conditions: BJ fibroblast viability, qHTS
Outline: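 Cytotoxicity in human BJ foreskin fibroblasts is scored as loss of cellular ATP after a 40-hour exposure, measured by luciferase luminescence. Controls are DMSO and 100 uM tamoxifen.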

[2] = Cell Viability - MRC5 (AID 434; calls by dose curve;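 note: potency is the fitted concentration of half-maximal effect; potency reflects cytotoxicity seen as loss of intracellular ATP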); conditions: MRC5 lung fibroblast viability, qHTS
Outline: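 Decrease in intracellular ATP, quantified by luciferase light output, reflects compound toxicity toward MRC5 cells exposed for 40 hr in complete culture medium. Concentration-response curves, scaled between DMSO and 100 uM tamoxifen, gave AC50 values.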

[3] = Cell Viability - SK-N-SH (AID 435; calls by dose curve;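 note: potency is the fitted concentration of half-maximal effect; compound exposure lasted 40 h at 37 °C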); conditions: SK-N-SH neuroblastoma cell viability qHTS
Outline: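 SK-N-SH human neuroblastoma cells (1500/well) were exposed to compounds in complete medium for 40 h at 37 °C, and intracellular ATP was then measured by CellTiter-Glo luminescence. AC50 was taken from Hill fits, normalized to DMSO and 100 uM tamoxifen.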

[4] = Cell Viability - NIH 3T3 (AID 541); conditions: NIH 3T3 cell viability, qHTS; activity change, negative = cytotoxicity: at 92.2 µM (top of the series); note: nearly all actives have a fitted effect of over 25% in size
Outline: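 qHTS format; 40 hr compound exposure, 37 °C; CellTiter-Glo luminescence (cellular ATP) read-out after 20 min at RT. Decrease in ATP = cytotoxicity; AC50 from standard Hill fit.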

[5] = Cell Viability - Mesenchymal (AID 546); conditions: mesenchymal cells viability, qHTS; activity change, negative = cytotoxicity: at 91.7 µM (top of the series);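 note: cells exposed to compound for 40 hours before reading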
Outline: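 In this qHTS cytotoxicity format, glomerulus-derived human mesenchymal kidney cells received compound for 40 hr, then luciferase-based ATP quantitation. Concentration-response data were fitted with the Hill equation.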

[6] = Cellular Toxicity (caspase-3) BJ (AID 658); conditions: BJ fibroblasts, luminescence, normalized: DMSO 0%, staurosporine 100%; series mostly up to 91.7 µM
Outline: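 Plated BJ cells (1000/well) rested 5 hr, received compound for 16 hr at 37 °C, then Caspase-Glo 3/7 reagent for 1 hr at room temperature before luminescence reading.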

[7] = Cellular Toxicity (caspase-3) MRC-5 (AID 659); conditions: MRC-5 cells, luminescence, normalized: DMSO 0%, 10 µM staurosporine 100%; series mostly up to 91.7 µM
Outline: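 Apoptosis readout in MRC-5 cells: luciferase light generated after caspase 3/7 cleaves a peptide-aminoluciferin substrate, measured post 16 hr compound incubation at 37 °C.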

[8] = Cellular Toxicity (caspase-3) Mesangial (AID 660); conditions: mesangial cells, normalized: DMSO 0%, 100 µM tamoxifen 100%; series mostly up to 91.7 µM;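 note: combined caspase 3 and 7 activity read by Caspase-Glo luminescence; cells exposed to compound for 16 h before the caspase read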
Outline: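 Luminescent Caspase-Glo 3/7 readout (aminoluciferin substrate cleavage, 20 min RT) after 16 h compound exposure at 37 °C of normal human mesangial cells. Signal increase normalized between DMSO basal and 100 uM tamoxifen; Hill-equation AC50.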

[9] = Cellular Toxicity (caspase-3) Hek293 (AID 664); conditions: HEK293 caspase-3 activation, DMSO = 0%, 100 µM tamoxifen = 100%; series mostly up to 92.2 µM;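 note: cells exposed to compound for 16 h at 37 °C before readout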
Outline: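 Luminescent Caspase-Glo 3/7 readout (aminoluciferin release) in HEK293 cells after 16 h compound treatment, 37 °C. Normalization: DMSO = basal, 100 uM tamoxifen = 100% stimulation. Concentration-response fitted with standard Hill equation for AC50.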

[10] = Cellular Toxicity (caspase-3) Renal Proximal Tubule (AID 667); conditions: renal proximal tubule cells, primary cells freshly taken from rat, solvent-only wells 0%, staurosporine 100%; series mostly up to 91.7 µM;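 note: cells exposed to compound for 16 hours at 37 °C before detection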
Outline: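 Primary rat proximal tubule cells, 1000/well, 5 h plating at 37 °C, then compound 16 h at 37 °C. Caspase-Glo 3/7 reagent, 1 h RT, luminescence. Normalized to DMSO (basal) and 10 uM staurosporine (100%); Hill-fit AC50.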

[11] = MultiTox-Fluor Cytotoxicity Assay - LYMP1-003 - Live Cells (AID 962); conditions: LYMP1-003 lymphoblastoid cells, MultiTox-Fluor live-cell protease fluorescence; series mostly up to 92.2 µM;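 note: cytotoxic hits lower the live-cell protease signal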
Outline: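 Readout: live-cell fluorescence (Ex/Em=405/510) from GF-AFC cleavage after 60 min MultiTox-Fluor reagent at room temperature. Lymphoblastoid LYMP1-003 cells, 16 hr compound treatment, 37 C. Concentration-response fitted to standard Hill equation for AC50.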

[12] = qHTS Assay for Identification of Small Molecule Inducers of Hypoxia Response (AID 2120; active = well fitted curve in the direction sought with a large enough effect in the signal ratio, with a control signal flat, not every such curve was filed as active; the % refers to the signal ratio); conditions: hypoxia response reporter cells, beta-lactamase ratio readout; series mostly up to 104 µM
Outline: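 Read-out: CCF4 FRET emission ratio 460nm/530nm (excitation 405nm), converted to %Activity, with AC50 fitted across a compound titration. ME-180 cells carried an HRE-driven beta-lactamase reporter; compound exposure 17 h, 37 degrees C.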

[13] = biological target: Thyroid hormone receptor beta (Homo sapiens) (UniProt P10828); assay: qHTS assay for small molecule agonists of thyroid hormone receptor beta signaling (AID 588545; calls by dose curve); conditions: TR-UAS-bla GripTite HEK 293, beta-lactamase ratio, agonist mode, 18 h, percent of T3 response, DMSO as zero; series mostly up to 76.7 µM
Outline: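 TR-UAS-bla-GripTite HEK 293 cells in medium with 2% charcoal/dextran FBS, 0.1 mM NEAA and 1 mM sodium pyruvate were treated with titrated compounds for 18 hrs at 37 C. Beta-lactamase reporter was read with CCF4 dye (ex 405, em 460/530 nm); EC50 from Hill fits.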

[14] = qHTS assay for small molecule antagonists of retinoid X receptor alpha signaling (AID 588546; active = well fitted inhibition curve with a large enough effect in the signal ratio, with a control signal flat, not every such curve was filed as active; the % refers to the signal ratio;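 note: cells stimulated with 9-cis-retinoic acid as agonist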); conditions: HEK293T RXRa-UAS-bla, beta-lactamase ratio, antagonist mode; measured here: W530 green channel, cytotoxicity proxy
Outline: (§1)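 Beta-lactamase reporter inhibition, read as CCF4 fluorescence ratio (ex 405, em 460/530 nm) after 2 h at RT. HEK293T UAS-bla cells, 2500/well, were stimulated with 9-cis-RA at 500 or 100 nM final alongside test compound for 18 h at 37 C.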

[15] = biological target: Retinoic acid receptor RXR-alpha (Homo sapiens) (UniProt P19793); assay: as above; conditions: HEK293T RXRa-UAS-bla, beta-lactamase ratio, antagonist mode
Outline: as §1

[16] = qHTS assay for environmental chemicals that activate the Aryl hydrocarbon Receptor (AhR) signaling pathway (AID 651777); conditions: 1A2-DRE human hepatoma cells, luciferase, 24 h; activation: stronger effect = higher value; note: nearly all actives have a fitted effect of over 15% in size
Outline: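 Quantitative HTS in stably transfected human liver-derived cells whose luciferase gene sits downstream of the CYP1A2 promoter and dioxin response element. After 24 hr exposure at 37 C, One-Glo luminescence was measured.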

[17] = biological target: Peroxisome proliferator-activated receptor alpha (Homo sapiens) (UniProt Q07869); assay: qHTS assay for small molecule agonists of the peroxisome proliferator-activated receptor alpha (PPARalpha) signaling pathway (AID 651778); conditions: PathHunter PPARalpha complementation, chemiluminescence, 6 h; max response: stronger effect = higher value
Outline: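 Cells plated at 2,000/well and held overnight at 37 C, 5% CO2, then compound added by pin tool for 6 hr; after PathHunter detection reagent and 60 min at room temperature, chemiluminescence from enzyme complementation was read.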

[18] = qHTS assay for small molecule agonists of the antioxidant response element (ARE) signaling pathway measured by Nrf2-dependant transcriptional activity (AID 720636; active = well fitted curve in the direction sought with a large enough effect in the repeat runs; an effect the other way counts as inactive or inconclusive); conditions: ARE-luc HepG2, Nrf2 luciferase reporter, 16 h; series mostly up to 92.4 µM
Outline: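 Quantitative HTS format in HepG2 cells stably expressing an ARE-luciferase reporter; 16 hr compound treatment at 37 C, luciferase signal detected with ONE-Glo.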

[19] = qHTS assay for small molecule agonists of the antioxidant response element (ARE) signaling pathway measured by Nrf2-dependant transcriptional activity - cell viability counter screen (AID 720653; active = well fitted curve in the direction sought with a large enough effect in the repeat runs; an effect the other way counts as inactive or inconclusive); conditions: ARE-bla HepG2 viability, CellTiter-Glo ATP luminescence, 16 h; max response: stronger effect = lower value
Outline: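 ARE-bla HepG2 cells (2,000/well) rested 5 hrs at 37C/5% CO2, then exposed to compounds in DMSO for 16 hrs. Viability was read in the same wells as intracellular ATP by luminescence, 30 min at room temperature after reagent addition.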

[20] = qHTS assay for cell viability of HEK293 cells (AID 743288); conditions: ATP luminescence (CellTiter-Glo), 18 h; max response: stronger effect = lower value; note: nearly all actives have a fitted effect of over 50% in size
Outline: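 After 18 h compound exposure at 37 C, parental HEK293 cells (2,000/well) are lysed with CellTiter-Glo and luminescence is read following 30 min at room temperature.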

Sequence of Thyroid hormone receptor beta (Homo sapiens) (P10828 whole entry, looked up): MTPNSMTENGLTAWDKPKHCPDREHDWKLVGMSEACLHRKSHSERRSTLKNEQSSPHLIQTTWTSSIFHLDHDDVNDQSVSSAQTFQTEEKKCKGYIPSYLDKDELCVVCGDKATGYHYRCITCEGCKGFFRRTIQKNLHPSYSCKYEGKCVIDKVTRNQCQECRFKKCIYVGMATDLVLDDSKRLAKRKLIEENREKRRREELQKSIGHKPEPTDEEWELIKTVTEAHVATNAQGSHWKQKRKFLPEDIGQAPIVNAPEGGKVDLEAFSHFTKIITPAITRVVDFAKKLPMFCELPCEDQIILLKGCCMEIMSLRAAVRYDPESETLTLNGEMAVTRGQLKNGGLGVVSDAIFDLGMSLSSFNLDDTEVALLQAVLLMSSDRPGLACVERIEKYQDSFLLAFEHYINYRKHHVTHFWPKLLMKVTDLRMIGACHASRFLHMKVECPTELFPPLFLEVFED
Sequence of Peroxisome proliferator-activated receptor alpha (Homo sapiens) (Q07869 whole entry, looked up): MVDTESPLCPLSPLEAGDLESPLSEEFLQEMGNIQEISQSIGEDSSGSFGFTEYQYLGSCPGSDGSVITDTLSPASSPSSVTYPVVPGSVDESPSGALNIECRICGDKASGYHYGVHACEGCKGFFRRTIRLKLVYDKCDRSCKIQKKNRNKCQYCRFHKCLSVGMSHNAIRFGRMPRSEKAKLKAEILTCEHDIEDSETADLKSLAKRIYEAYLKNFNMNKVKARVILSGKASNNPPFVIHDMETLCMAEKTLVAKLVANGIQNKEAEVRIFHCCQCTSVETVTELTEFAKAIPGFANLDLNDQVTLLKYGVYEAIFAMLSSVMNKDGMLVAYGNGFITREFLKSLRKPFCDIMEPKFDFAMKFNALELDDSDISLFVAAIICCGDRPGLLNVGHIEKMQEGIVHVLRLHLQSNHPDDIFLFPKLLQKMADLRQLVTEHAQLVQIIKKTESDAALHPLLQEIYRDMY
Sequence of Retinoic acid receptor RXR-alpha (Homo sapiens) (P19793 whole entry, looked up): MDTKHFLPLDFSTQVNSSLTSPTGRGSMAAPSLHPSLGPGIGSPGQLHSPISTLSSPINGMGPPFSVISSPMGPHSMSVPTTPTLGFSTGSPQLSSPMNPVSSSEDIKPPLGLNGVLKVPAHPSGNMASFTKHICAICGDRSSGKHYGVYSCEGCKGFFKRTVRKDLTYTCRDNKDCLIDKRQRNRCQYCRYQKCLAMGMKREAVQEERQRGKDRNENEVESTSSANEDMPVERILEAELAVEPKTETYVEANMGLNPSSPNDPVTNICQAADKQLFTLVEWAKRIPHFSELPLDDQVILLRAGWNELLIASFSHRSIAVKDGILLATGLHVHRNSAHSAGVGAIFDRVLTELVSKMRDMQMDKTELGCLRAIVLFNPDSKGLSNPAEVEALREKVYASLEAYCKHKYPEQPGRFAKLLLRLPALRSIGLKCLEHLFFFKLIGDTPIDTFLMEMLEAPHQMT

| Compound | Potency [1] | Potency [2] | Potency [3] | Potency [4] | activity change, negative = cytotoxicity [5] | outcome [6] | outcome [7] | outcome [8] | outcome [9] | outcome [10] | Potency [11] | outcome [12] | outcome [13] | max response [14] | max response [15] | activation [16] | max response [17] | Potency [18] | max response [19] | max response [20] |
| --- | --- | --- | --- | --- | --- | --- | --- | --- | --- | --- | --- | --- | --- | --- | --- | --- | --- | --- | --- | --- |
| O=C(O)CC(C(=O)O)C(CC(=O)O)C(=O)O (stereo not given) | > 92 µM (inactive) | > 92 µM (inactive) | > 92 µM (inactive) | inactive | -11.1% (inactive) | inactive | inactive | inactive | inactive | inactive | inactive | inactive | inactive | 3.1% and -5.42% | -2.56% (inactive) and -11.2% (inactive) | -0.527% (inactive) and 0.126% (inactive) | -1.2% (inactive) and -0.001% (inactive) | inactive | -9.78% (inactive) and -3.54% (inactive) | -0.385% (inactive) and -19.1% (inactive) |
| Nc1ccc(S(=O)(=O)O)cc1 | > 92 µM (inactive) | > 92 µM (inactive) | > 92 µM (inactive) | inactive | 9.75% (inactive) | inactive | inactive | inactive | inactive | inactive | inactive | inactive | inactive | -0.278% | -17.1% (inactive) | -0.977% (inactive) and -1% (inactive) | -1.01% (inactive) and -2.98% (inactive) | inactive | 0.96% (inactive) and 3.16% (inactive) | -3.43% (inactive) and 3.86% (inactive) |
| CC(=O)OC/C=C(\C)CCC=C(C)C | > 92 µM (inactive) | > 92 µM (inactive) | > 92 µM (inactive) | inactive | 8.38% (inactive) | inactive | inactive | inactive | inactive | inactive | inactive | inactive | inactive | -3.71% and -6.77% | 5.08% (inactive) and 4.69% (inactive) | 0.424% (inactive) and -0.161% (inactive) | -5.73% (inactive) and -0.163% (inactive) | inactive | -2.65% (inactive) and 12.5% (inactive) | -10.3% (inactive) and 5.2% (inactive) |
| COC(=O)CCCCC(=O)OC | > 92 µM (inactive) | > 92 µM (inactive) | > 92 µM (inactive) | inactive | 1.32% (inactive) | inactive | inactive | inactive | inactive | inactive | inactive | inactive | inactive | -7.1% and -4.41% and 10.6% | -2.55% (inactive) and -9.27% (inactive) and -5.71% (inactive) | 3.11% (inactive) and -1.77% (inactive) and 1.4% (inactive) | -1.36% (inactive) and -1.93% (inactive) and -0.772% (inactive) | inactive | -2.58% (inactive) and 2.67% (inactive) and 6.18% (inactive) | -0.912% (inactive) and -4.94% (inactive) and -1.91% (inactive) |
